Inconclusive results are not listed. Where a call stands in place of a potency, no number is given. Active and inactive are the calls of the source. Calls follow the shape of the dose curve; as a rule, active = well fitted activation curve with a large enough effect in the repeat runs; inconclusive = weak or mixed curves; inactive = flat fitted curve, though single readings scatter.

One assay in a line: A CellTox Green Cytotoxicity Assay to monitor cytotoxicity in HEK293 cells - 32 hour (AID 1224881). Also: nearly all actives have a fitted effect of over 40% in size. Particulars: CellTox Green fluorescence; series mostly up to 76.8 µM. Put shortly:
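Each value comes from one timepoint of a single continuous run in which HEK293 cells with CellTox Green were exposed to compound for up to 40 h at 37 C, dye fluorescence rising with cell death.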
With `O=c1[nH]c2ccc(Cl)cc2o1`, the Potency entry was “inactive”.

Consider `Cc1ccc(C(C)(C)O)cc1`, for which the Potency entry was “inactive”.

With `CCCC(=O)C(=O)O`, the Potency entry was “inactive”.

As to `CC(C)=CCC1C(=O)N(c2ccccc2)N(c2ccccc2)C1=O`, the Potency result was “inactive”.

For `CCOC(=O)/C=C/C(=O)OCC`, the Potency result was “inactive”.

In the case of `Cc1ccc(CO)cc1`, the Potency result is “inactive”.

For the compound `O=C(OC(=O)c1ccccc1)c1ccccc1`, the Potency entry was “inactive”.

As to `CC(C)=CCC/C(C)=C/CC/C(C)=C/CCC(=O)OC/C=C(\C)CCC=C(C)C`, the Potency result was “inactive”.

With `O[C@@H]1CO[C@H]2[C@@H]1OC[C@@H]2O`, the Potency result is “inactive”.

Regarding `CCCCC(CC)CN` (stereo not given), the Potency result is “inactive”.

With `COc1cc(C(=O)NCCCCCC(=O)O)cc(OC)c1OC`, the Potency result is “inactive”.

As to `CC(CCC(=O)O)C(=O)O` (stereo not given), the Potency entry is “inactive”.

Turning to `CCC1NC(=O)c2cc(S(N)(=O)=O)c(Cl)cc2N1` (stereo not given), the Potency result is “inactive”.

As to `O=C1NCCN1CCO`, the Potency entry is “inactive”.

`C1COC1`: the Potency result is “inactive”.

With `CCn1cc(C(=O)O)c(=O)c2cc(F)c(N3CCNCC3)cc21`, the Potency entry was “inactive”.

Regarding `CO[C@]1(NC(=O)CSC(F)F)C(=O)N2C(C(=O)O)=C(CSc3nnnn3CCO)CO[C@H]21`, the Potency entry is “inactive”.

Regarding `O=C(O)CCCCCCCCCCCBr`, the Potency entry is “inactive”.

Take `CCC(=O)OC`: the Potency result is “inactive”.

Consider `CCC(C)(C)OC`, for which the Potency result was “inactive”.

Take `CC(C)=CC(=O)C=C(C)C`: the Potency entry was “inactive”.

Regarding `CC(=O)OCC(=O)NCCCOc1cccc(CN2CCCCC2)c1`, the Potency result is “inactive”.

Take `CCCCCCCCCI`: the Potency entry is “inactive”.

Consider `CCc1ccccc1`, for which the Potency result is “inactive”.

Turning to `Cc1ccccc1S`, the Potency entry is “inactive”.

As for `Cc1cscn1`, the Potency entry is “inactive”.

Regarding `N#CCc1ccc(Cl)cc1Cl`, the Potency result was “inactive”.

For `CCCCCC[C@@H](O)C/C=C\CCCCCCCC(=O)O`, the Potency entry was “inactive”.

Turning to `Cc1cc(C)c(N)cc1C`, the Potency result was “inactive”.

For `C=CC(C)(CCC=C(C)C)OC(=O)CC(C)C` (stereo not given), the Potency entry was “inactive”.

In the case of `O=C(/C=C/c1ccccc1)OCCc1ccccc1`, the Potency entry was “inactive”.

Turning to `CCCCCCCCC(CCCCCC)C(=O)O` (stereo not given), the Potency result was “inactive”.

Turning to `Cc1ccco1`, the Potency entry was “inactive”.

In the case of `C[C@H]1c2cccc(O)c2C(O)=C2C(=O)[C@]3(O)C(O)=C(C(N)=O)C(=O)[C@@H](N(C)C)[C@@H]3[C@@H](O)[C@@H]21`, the Potency entry is “inactive”.

On to `CC1(C)[C@H](C(=O)O)N2C(=O)C[C@H]2S1(=O)=O`, for which the Potency result is “inactive”.

Regarding `CO/N=C(/C(=O)N[C@@H]1C(=O)N2C(C(=O)O)=C(COC(N)=O)CS[C@H]12)c1ccco1`, the Potency entry was “inactive”.

In the case of `C=CC(=O)[O-].C=CC(=O)[O-].[Zn+2]`, the Potency entry was “inactive”.

With `O=C1c2ccccc2C(=O)C1c1ccc(Br)cc1`, the Potency result was “inactive”.

As for `CCC(OCCCOC)OC(C)=O` (stereo not given), the Potency entry is “inactive”.

With `COC(=O)CS`, the Potency entry was “inactive”.

A short description of the next assay: A CellTox Green Cytotoxicity Assay to monitor cytotoxicity in HepG2 cells - 0 hour (AID 1224882). Also: nearly all actives have a fitted effect of over 35% in size. Particulars: CellTox Green fluorescence; series mostly up to 76.8 µM. The method in brief: (§1)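 Continuous culture of HepG2 cells with a membrane-impermeant DNA dye; rising fluorescence marks dead cells. Compound exposure lasted up to 40 h at 37 C, with reads every 8 h from 0 h.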
As for `O=c1[nH]c2ccc(Cl)cc2o1`, the Potency entry was “inactive”.

Turning to `Cc1ccc(C(C)(C)O)cc1`, the Potency entry is “inactive”.

For the compound `CCCC(=O)C(=O)O`, the Potency entry was “inactive”.

On to `CC(C)=CCC1C(=O)N(c2ccccc2)N(c2ccccc2)C1=O`, for which the Potency entry was “inactive”.

For `CCOC(=O)/C=C/C(=O)OCC`, the Potency result was “inactive”.

Take `Cc1ccc(CO)cc1`: the Potency result was “inactive”.

As for `O=C(OC(=O)c1ccccc1)c1ccccc1`, the Potency result is “inactive”.

`CC(C)=CCC/C(C)=C/CC/C(C)=C/CCC(=O)OC/C=C(\C)CCC=C(C)C`: the Potency entry was “inactive”.

Turning to `O[C@@H]1CO[C@H]2[C@@H]1OC[C@@H]2O`, the Potency result was “inactive”.

For the compound `CCCCC(CC)CN` (stereo not given), the Potency entry was “inactive”.

For the compound `COc1cc(C(=O)NCCCCCC(=O)O)cc(OC)c1OC`, the Potency entry was “inactive”.

Take `CC(CCC(=O)O)C(=O)O` (stereo not given): the Potency result is “inactive”.

In the case of `CCC1NC(=O)c2cc(S(N)(=O)=O)c(Cl)cc2N1` (stereo not given), the Potency result is “inactive”.

On to `O=C1NCCN1CCO`, for which the Potency result was “inactive”.

On to `C1COC1`, for which the Potency result is “inactive”.

For `CCn1cc(C(=O)O)c(=O)c2cc(F)c(N3CCNCC3)cc21`, the Potency result is “inactive”.

With `CO[C@]1(NC(=O)CSC(F)F)C(=O)N2C(C(=O)O)=C(CSc3nnnn3CCO)CO[C@H]21`, the Potency entry is “inactive”.

In the case of `O=C(O)CCCCCCCCCCCBr`, the Potency entry was “inactive”.

Turning to `CCC(=O)OC`, the Potency entry is “inactive”.

Consider `CCC(C)(C)OC`, for which the Potency result is “inactive”.

Turning to `CC(C)=CC(=O)C=C(C)C`, the Potency entry is “inactive”.

In the case of `CC(=O)OCC(=O)NCCCOc1cccc(CN2CCCCC2)c1`, the Potency result is “inactive”.

As for `CCCCCCCCCI`, the Potency result was “inactive”.

For `CCc1ccccc1`, the Potency result was “inactive”.

For the compound `Cc1ccccc1S`, the Potency result was “inactive”.

On to `Cc1cscn1`, for which the Potency result is “inactive”.

For `N#CCc1ccc(Cl)cc1Cl`, the Potency result is “inactive”.

For `CCCCCC[C@@H](O)C/C=C\CCCCCCCC(=O)O`, the Potency result was “inactive”.

Regarding `Cc1cc(C)c(N)cc1C`, the Potency entry is “inactive”.

With `C=CC(C)(CCC=C(C)C)OC(=O)CC(C)C` (stereo not given), the Potency result was “inactive”.

For `O=C(/C=C/c1ccccc1)OCCc1ccccc1`, the Potency entry is “inactive”.

Consider `CCCCCCCCC(CCCCCC)C(=O)O` (stereo not given), for which the Potency entry was “inactive”.

In the case of `Cc1ccco1`, the Potency result is “inactive”.

With `C[C@H]1c2cccc(O)c2C(O)=C2C(=O)[C@]3(O)C(O)=C(C(N)=O)C(=O)[C@@H](N(C)C)[C@@H]3[C@@H](O)[C@@H]21`, the Potency entry is “inactive”.

For `CC1(C)[C@H](C(=O)O)N2C(=O)C[C@H]2S1(=O)=O`, the Potency result was “inactive”.

On to `CO/N=C(/C(=O)N[C@@H]1C(=O)N2C(C(=O)O)=C(COC(N)=O)CS[C@H]12)c1ccco1`, for which the Potency result was “inactive”.

Turning to `C=CC(=O)[O-].C=CC(=O)[O-].[Zn+2]`, the Potency result was “inactive”.

Turning to `O=C1c2ccccc2C(=O)C1c1ccc(Br)cc1`, the Potency result is “inactive”.

For the compound `CCC(OCCCOC)OC(C)=O` (stereo not given), the Potency entry is “inactive”.

With `COC(=O)CS`, the Potency entry was “inactive”.

Another assay can be described thus: A CellTox Green Cytotoxicity Assay to monitor cytotoxicity in HepG2 cells - 32 hour (AID 1224883). Also: nearly all actives have a fitted effect of over 50% in size. Also: potency is read from the fitted curve at half-maximal effect. Particulars: CellTox Green fluorescence; series mostly up to 76.8 µM. The method in brief:
as §1
As for `O=c1[nH]c2ccc(Cl)cc2o1`, the Potency result is “inactive”.

Consider `Cc1ccc(C(C)(C)O)cc1`, for which the Potency entry is “inactive”.

Turning to `CCCC(=O)C(=O)O`, the Potency entry is “inactive”.

As for `CC(C)=CCC1C(=O)N(c2ccccc2)N(c2ccccc2)C1=O`, the Potency result is “inactive”.

In the case of `CCOC(=O)/C=C/C(=O)OCC`, the Potency entry was “inactive”.

`Cc1ccc(CO)cc1`: the Potency entry was “inactive”.

For the compound `O=C(OC(=O)c1ccccc1)c1ccccc1`, the Potency result was “inactive”.

On to `CC(C)=CCC/C(C)=C/CC/C(C)=C/CCC(=O)OC/C=C(\C)CCC=C(C)C`, for which the Potency result was “inactive”.

For the compound `O[C@@H]1CO[C@H]2[C@@H]1OC[C@@H]2O`, the Potency entry was “inactive”.

Consider `CCCCC(CC)CN` (stereo not given), for which the Potency entry is “inactive”.

As to `COc1cc(C(=O)NCCCCCC(=O)O)cc(OC)c1OC`, the Potency entry is “inactive”.

`CC(CCC(=O)O)C(=O)O` (stereo not given): the Potency entry was “inactive”.

Regarding `CCC1NC(=O)c2cc(S(N)(=O)=O)c(Cl)cc2N1` (stereo not given), the Potency result is “inactive”.

For the compound `O=C1NCCN1CCO`, the Potency entry was “inactive”.

For `C1COC1`, the Potency entry was “inactive”.

As for `CCn1cc(C(=O)O)c(=O)c2cc(F)c(N3CCNCC3)cc21`, the Potency result is “inactive”.

Regarding `CO[C@]1(NC(=O)CSC(F)F)C(=O)N2C(C(=O)O)=C(CSc3nnnn3CCO)CO[C@H]21`, the Potency result was “inactive”.

As to `O=C(O)CCCCCCCCCCCBr`, the Potency result was “inactive”.

For the compound `CCC(=O)OC`, the Potency entry is “inactive”.

On to `CCC(C)(C)OC`, for which the Potency result is “inactive”.

Take `CC(C)=CC(=O)C=C(C)C`: the Potency result was “inactive”.

On to `CC(=O)OCC(=O)NCCCOc1cccc(CN2CCCCC2)c1`, for which the Potency result is “inactive”.

Consider `CCCCCCCCCI`, for which the Potency result is “inactive”.

As for `CCc1ccccc1`, the Potency result was “inactive”.

Regarding `Cc1ccccc1S`, the Potency entry was “inactive”.

Consider `Cc1cscn1`, for which the Potency entry is “inactive”.

Regarding `N#CCc1ccc(Cl)cc1Cl`, the Potency result is “inactive”.

For the compound `CCCCCC[C@@H](O)C/C=C\CCCCCCCC(=O)O`, the Potency entry was “inactive”.

As to `Cc1cc(C)c(N)cc1C`, the Potency entry is “inactive”.

On to `C=CC(C)(CCC=C(C)C)OC(=O)CC(C)C` (stereo not given), for which the Potency entry was “inactive”.

Regarding `O=C(/C=C/c1ccccc1)OCCc1ccccc1`, the Potency entry was “inactive”.

As to `CCCCCCCCC(CCCCCC)C(=O)O` (stereo not given), the Potency was 61.6 µM (active).

On to `Cc1ccco1`, for which the Potency entry was “inactive”.

For `C[C@H]1c2cccc(O)c2C(O)=C2C(=O)[C@]3(O)C(O)=C(C(N)=O)C(=O)[C@@H](N(C)C)[C@@H]3[C@@H](O)[C@@H]21`, the Potency result was “inactive”.

For the compound `CC1(C)[C@H](C(=O)O)N2C(=O)C[C@H]2S1(=O)=O`, the Potency entry is “inactive”.

Regarding `CO/N=C(/C(=O)N[C@@H]1C(=O)N2C(C(=O)O)=C(COC(N)=O)CS[C@H]12)c1ccco1`, the Potency result was “inactive”.

On to `C=CC(=O)[O-].C=CC(=O)[O-].[Zn+2]`, for which the Potency result was “inactive”.

`O=C1c2ccccc2C(=O)C1c1ccc(Br)cc1`: the Potency result is “inactive”.

As for `CCC(OCCCOC)OC(C)=O` (stereo not given), the Potency result was “inactive”.

Consider `COC(=O)CS`, for which the Potency result is “inactive”.
